Experimental data: PubChem BioAssay (NCATS)
Results filed as inconclusive are left out. Where a call stands in place of a potency, no number is given. Unmarked numbers belong to inactive results. Calls of active or inactive are those of the source. The call rests on the fitted dose curve; in most records, active means well fitted curve in the direction sought with a large enough effect; inconclusive means small, poorly fitted or top-dose-only effect, or another doubt; inactive means no such curve, though single readings can be large; an effect the other way counts as inactive or inconclusive.

Experiments:
JEG-3 = assay: Primary qHTS to identify gynecologic anti-cancer compounds using libraries of approved drugs and bioactive compounds (AID 1345084); settings: Gynecologic cancer cell panel viability, ATPlite luminescence, 48 h; series mostly up to 57.5 µM; further: nearly all actives have a fitted effect of over 55% in size; further: potency means the concentration at half of the fitted maximal effect
In short: (§1)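 Measured: luminescence after ATPlite addition (15 min, RT). Exposure: 48 h, 37 C, 5% CO2.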

OV90 = assay: as above; settings: Gynecologic cancer cell panel viability, ATPlite luminescence, 48 h; series mostly up to 57.5 µM
In short: as §1

PA-1 = assay: as above; settings: Gynecologic cancer cell panel viability, ATPlite luminescence, 48 h; series mostly up to 57.5 µM
In short: as §1

SKOV3 = assay: as above; settings: Gynecologic cancer cell panel viability, ATPlite luminescence, 48 h; series mostly up to 57.5 µM
In short: as §1

Tov-21-G = assay: as above; settings: Gynecologic cancer cell panel viability, ATPlite luminescence, 48 h; series mostly up to 57.5 µM
In short: as §1

Tov112D = assay: as above; settings: Gynecologic cancer cell panel viability, ATPlite luminescence, 48 h; series mostly up to 57.5 µM
In short: as §1

[1] = Drug repurposing screens with cells derived from glioblastoma tumor samples (AID 1345199); settings: GBM patient neurospheres viability, ATP luminescence, 48 h; further: nearly all actives have a fitted effect of over 40% in size
In short: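 Four patient lines of CD133+ GBM neurospheres were screened at several concentrations; hits were retested in those lines plus three slower-growing GBM lines, using 48-hour treatment and ATP-based viability.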

[2] = qHTS assay to identify inhibitors of the type 1 interferon - major histocompatibility complex class I in skeletal muscle: Counter screen cell viability and HiBit confirmation (AID 1347412); settings: iHSKM muscle cells + IFN-b, HiBiT or CellTiter-Glo, 24 h; for Potency: HiBiT; for activity change, negative = inhibition: Viability, at 45.9 µM (top of the series); further: potency means the concentration at half of the fitted maximal effect; on all read-outs here: nearly all actives have a fitted effect of over 60% in size
In short: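 CRISPR HLA-B*08:01-HiBit immortalized human myoblasts (C25cl48) stimulated with 4 ng/ml IFN-beta and compounds (12-point 1:3, top 46 uM final) for 24 h at 37 C. Duplicate plates read by HiBit lytic luminescence or CellTiter Glo ATP.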

[3] = at 45.9 µM (top of the series), tumour line B
[4] = at 45.9 µM (top of the series), tumour line D
[5] = at 46.1 µM (top of the series), tumour line C

Structure (SMILES) | Potency (JEG-3) | Potency (OV90) | Potency (PA-1) | Potency (SKOV3) | Potency (Tov-21-G) | Potency (Tov112D) | activity, negative = cell killing [1, 3] [%] | activity, negative = cell killing [1, 4] [%] | activity, negative = cell killing [1, 5] [%] | Potency [2] | activity change, negative = inhibition [2] [%]
COc1cc(C(=O)NS(=O)(=O)c2ccccc2C)ccc1Cc1cn(C)c2ccc(NC(=O)OC3CCCC3)cc12 | inactive | inactive | inactive | inactive | inactive | inactive | -14.2 | -15.9 | 5.07 |  | 
NC(=O)c1cccc2cn(-c3ccc([C@@H]4CCCNC4)cc3)nc12 | inactive | inactive |  | inactive | inactive |  |  |  |  |  | 
CN(C)Cc1c(C(=O)NCCOc2ccc(C(=O)NO)cc2)oc2ccccc12 | 3.55 µM (active) | 1.58 µM (active) | 1 µM (active) | 7.08 µM (active) | 7.94 µM (active) | 3.16 µM (active) |  |  |  | 0.787 µM (active) | -5.27
CC1(C)CC(=O)c2c(C(F)(F)F)nn(-c3ccc(C(N)=O)c(NC4CCC(OC(=O)CN)CC4)c3)c2C1 (centres undefined) | inactive | 0.355 µM (active) | 0.316 µM (active) |  | 0.355 µM (active) |  |  |  |  | 0.0557 µM (active) | 
Cc1ccc2nc(NC(=O)CSc3nc4c(c(=O)n3-c3ccccc3)SCC4)sc2c1 | inactive | inactive | inactive |  | inactive | inactive |  |  |  |  | 
C=CC(=O)Nc1cc2c(Nc3ccc(F)c(Cl)c3)ncnc2cc1OCCCN1CCOCC1 | inactive | inactive | inactive | 3.16 µM (active) |  | inactive |  |  |  | 15.7 µM (active) | -26.8
CC(C)CC(=O)Nc1n[nH]c2c1CN(C(=O)C1CCN(C)CC1)C2(C)C | inactive | 7.94 µM (active) | 0.447 µM (active) |  |  | 7.94 µM (active) |  |  |  | 0.701 µM (active) | 10.8
O=C(c1ccc(Nc2nccc(-c3cc4ccccc4s3)n2)cc1)N1CCC(N2CCCC2)CC1 | inactive | inactive |  | 25.1 µM (active) | 28.2 µM (active) | inactive |  |  |  | 17.6 µM (active) | 
CN1CCC(CNc2ccc3ncc(-c4cccc(OC(F)(F)F)c4)n3n2)CC1 | inactive | inactive | inactive |  | inactive | inactive |  |  |  |  | 
Cc1cn(-c2cc(NC(=O)c3ccc(C)c(Nc4nccc(-c5cccnc5)n4)c3)cc(C(F)(F)F)c2)cn1 | inactive | inactive | 12.6 µM (active) |  | inactive | inactive |  |  |  |  | 
C=CC(=O)N1CCC[C@@H](n2nc(-c3ccc(Oc4ccccc4)cc3)c3c(N)ncnc32)C1 | inactive | inactive | inactive |  | inactive | inactive |  |  |  |  | 
CNC(=O)CN1CCC(Oc2cc3c(Nc4cccc(Cl)c4F)ncnc3cc2OC)CC1 | inactive | inactive | inactive | 14.1 µM (active) |  | inactive |  |  |  |  | 
CC(=O)SC[C@@H](C)C(=O)N1CCC[C@H]1C(=O)N[C@@H](Cc1ccccc1)C(=O)O | inactive | inactive | inactive |  | inactive | inactive | -6.65 | 2.25 | -6.2 |  | 
COc1cc2c(Oc3ccc(-c4cnc(Nc5ccc(F)cc5)n(C)c4=O)cc3F)ccnc2cc1OCCCN1CCOCC1 | inactive | inactive |  | inactive |  |  |  |  |  |  | 
CNC(=O)c1ccccc1Nc1nc(Nc2ccc(N3CCOCC3)cc2OC)ncc1Cl | inactive | 1 µM (active) | 14.1 µM (active) | 11.2 µM (active) | 12.6 µM (active) |  |  |  |  | 1.4 µM (active) | 
CN(C)c1nc(Cc2ccc(NC(=O)c3ccc4ccccc4c3)cc2)nc(Cl)c1CC(=O)O | inactive | inactive | inactive |  | inactive | inactive |  |  |  |  | 
C[C@@H](Oc1cc(-c2cnn(C3CCNCC3)c2)cnc1N)c1c(Cl)ccc(F)c1Cl | 28.2 µM (active) | 25.1 µM (active) | 14.1 µM (active) |  | 14.1 µM (active) | inactive |  |  |  |  | 
CN(C)CC(C)(C)CNc1nn2c(-c3ccccc3)nnc2cc1C1CCC1 | inactive | inactive | inactive |  | inactive | inactive |  |  |  |  | 
C=CC(=O)Nc1cccc(Oc2nc(Nc3ccc(N4CCN(C)CC4)cc3)ncc2Cl)c1 | inactive | inactive | 8.91 µM (active) | 3.16 µM (active) | 8.91 µM (active) | 5.62 µM (active) |  |  |  | 22.2 µM (active) | 
COc1cc2c(NC3CCN(C(C)C)CC3)nc(C3CCCCC3)nc2cc1OCCCN1CCCC1 | 10 µM (active) | 11.2 µM (active) | 31.6 µM (active) | 12.6 µM (active) |  | 22.4 µM (active) |  |  |  |  | 
